# Assay results: the supplement of paper PMC6555819
# Test system: PPARg DBDmut:RXRa IVT, anti-PPARg (DBD mutation: PPARg1 K132A/R137A, NR concentration 270 nM, RXRa partner concentration 90 nM)
# Assay: PBM binding z-score (relative to random genomic background probes); higher = stronger binding; sequences stand for … in GC…GCGATTGACAGCGTAGAATGAAGG
# Outline: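 Each nuclear receptor dimer, without ligand, was incubated for 1 h on custom Agilent 4×180K protein-binding microarrays. Binding was detected with antibodies against each partner (one per run), and scanned fluorescence was regression-normalized. The binding z-scores are referenced to random human genomic background probes.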
row,Sequence,PBM binding z-score
1,GCTGCTAGGTCAGGTTGGTCAGCCAACGGGTACG,-1.3
2,CATACAGGGTCAGCTAGGACAGAGTAGGGACGGC,0.778
3,GCATATAGGTAATACAAGGTGCAAGTCCGATTGT,0.731
4,TCTATTAGTTGAATGGCAACCGACGAGTCCGTTT,0.422
5,CAAACTTGGTCACGAAAGGTCAAAGTCGAATGAC,0.428
6,GCTTGTAGATCAAGGTTAAGACAGACTAAGCTAA,0.667
7,CCGAGCAGGCCAGGGTCACTCAAGCATTTCGCTT,-1.99
8,ACTAGCAGGCCAAGGGTCACACAAGATTAGTCCG,-0.112
9,TTACCACGGTGAAAGGTCGTTGATGCACGCCTTG,0.23
10,GCTAGCAGGCCATTTGTGTCACTCAATGACGGGC,-0.775
11,ATCTCTAGGTTAGACTCAGTTCAGTGAAGAACGC,1.55
12,CGAACTAGGTCAGAACAGGACAGGGAAGGATGAT,2
13,CGTCAAAGTTCAACTAAGGTATCGTAAAGCACGC,1.2
14,TGATATAGGTAAATGCTAGGTGAAAGTCCGATCT,0.978
15,CGTCACAGTTCAAGGTAACGTAACAGAAAGCAGC,0.33
16,CCTACTGGGCCATCAGGTCCTTGATATCAACGTT,0.113
17,TCTTGTAGATCAATAGGAGGTTAAGAAAGATCGA,0.693
18,CCGACTGGGGAATAAGGTTACCATAAGCCAGCCC,-0.845
19,CCAGACAGGTGAGAAGGTTACTCAGCCTCGATTA,-0.652
20,GGAACGAGGGCAGGTTGATAGCAGAGTTTGATGG,-0.931

row,Sequence,PBM binding z-score
1,ATCGAAAGGTGGAGGTGAGTATAGAGAAAGGGAA,-0.138
2,GATACAGGGTCAGCTAGAGACCAGAGTATGGAAA,0.401
3,TCTGCTAGGTCATTTGGTCAGCTAACGAGCTGCC,3.37
4,CCTCGGAGGACAGAAGGTCAGAGATGTCCGCTTT,-1.91
5,CCTAGTTGGTCAGGACGTCACACACCGGATATGA,0.41
6,ATCGAAAGATCGAAGGTGAGTATACCCACCCGAA,-0.115
7,CCGAGTAGGTTATGGGGCATTCTGGCAACGGTGA,-0.237
8,TCATATAGGTAAATGCTAGGTGAAGGTCCGATCT,1.1
9,CGTCGAAGTTCAACTAAGGTAACGTAAAGCACGC,0.00916
10,TCGAGTAAGTTACCAATGGGGCATTCAGCTTTCT,-0.374
11,TCGAGTAGGTTACCAATGGGGCATTCGGCTTTCT,-1.22
12,GCTTGTAGATCAAGGTTAAGAATGACTAAGCTAA,0.367
13,CTACCAAGGTGAACAAGGTCGTTGTTTACTATTC,0.468
14,CCTAGCATGCCAGGGTCACTCAAGCATTTCGCTT,-0.691
15,CGTCCAAGGTCAAAGGTAAGTGAAGAGATGACGG,0.556
16,CCTAGCAGCCCAATCTGGGTCACTCAAGGCTTGA,-0.334
17,CCTAGCAGGCCAATCTGGGTCACGCAAGGCTTGA,0.23
18,GCGACTGGGGCAAAGCAGGTTACCAGAAGGTTGG,-1.13
19,CTCGAAAGGTGGGTTGAGGTGAGTATACGGATAA,0.168
